Laboratory results: PubChem BioAssay AID720582 (The Scripps Research Institute Molecular Screening Center, 2013)
Screen size: about 370,000 compounds; about 2,300 (0.62%) were called active.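 How the source made its calls: active means inhibition above a per-campaign cutoff equal to the mean of compounds falling between control-based bounds plus 3 SD (cut at about 20% in these data); inactive means the rest.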 This excerpt belongs to a sample that is enriched for actives.

Target: Disintegrin and metalloproteinase domain-containing protein 10 (Homo sapiens) (UniProt O14672)
Sequence (O14672 214-748 limits assumed): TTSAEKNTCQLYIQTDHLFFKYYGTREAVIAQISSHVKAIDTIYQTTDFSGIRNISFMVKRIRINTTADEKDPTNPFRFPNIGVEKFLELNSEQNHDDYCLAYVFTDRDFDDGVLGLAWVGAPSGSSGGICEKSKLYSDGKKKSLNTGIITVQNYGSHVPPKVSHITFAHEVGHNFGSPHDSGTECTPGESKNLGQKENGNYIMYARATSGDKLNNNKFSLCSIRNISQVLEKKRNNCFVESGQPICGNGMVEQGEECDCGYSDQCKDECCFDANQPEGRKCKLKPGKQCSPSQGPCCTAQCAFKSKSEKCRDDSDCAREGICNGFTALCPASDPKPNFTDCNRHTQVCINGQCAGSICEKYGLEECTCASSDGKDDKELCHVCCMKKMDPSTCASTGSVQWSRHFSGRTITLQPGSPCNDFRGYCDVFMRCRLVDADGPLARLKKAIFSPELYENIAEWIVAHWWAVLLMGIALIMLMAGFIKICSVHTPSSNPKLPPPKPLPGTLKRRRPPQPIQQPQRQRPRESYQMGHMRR
Assay: blockers of ADAM10 peptide cleavage – biochemical, QFRET, HTS, primary screen (AID 720582);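 further: 0% = DMSO wells while the 100% control is not disclosed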
Settings: recombinant ADAM10, EDANS/DABCYL FRET peptide cleavage, 3 h; at 7 µM; hits give high values

inhibition, inactive:
CCCCCc1c(-c2cccc(Br)c2)ncn1CCc1ccccc1OC -0.06%, CCOC(=O)c1csc(NC(=O)Nc2cccc(OC)c2)n1 0.5%, O=C(Nc1cc(Cl)cc(Cl)c1)OCCN1CCCC12CCC(c1ccccc1)CC2 (centres undefined) 4.69%, CCOC(=O)[C@]12CCCC=C1N(Cc1ccc(OC)cc1)C(=O)[C@@H]2CC(=O)N1CCOCC1 0.19%, O=C(c1c[nH]c2ccccc12)N1CCC(Oc2cccnc2)CC1 1.42%, CCOC(=O)N1CCN(C(=O)C[C@@H]2C(=O)N(CCc3ccc(Cl)cc3)C3=CCCC[C@]32C(=O)OCC)CC1 1.06%, O=C(C1CCCN1S(=O)(=O)c1ccccc1)N1CCc2ccccc2C1 (centres undefined) 5.1%, CCN1C(=O)C(CC(=O)Nc2cc(C)ccc2C)SC1=Nc1ccc(S(N)(=O)=O)cc1 (centres undefined) 3.57%, CC1CCN(c2ccc(C(=O)O)cc2NS(=O)(=O)c2ccc(Br)s2)CC1 -0.83%, CCOc1cc(NC(=O)CCl)c(OCC)cc1NC(C)=O -2.95%, Cc1ccc(Cn2cc(COC(=O)N(C)Cc3ccccc3)nn2)cc1 -0.56%, O=C(CSc1nnc(-c2cccc(Cl)c2)n1Cc1ccco1)Nc1ccc(OCc2ccccc2)cc1 7.99%, N#Cc1ccccc1OC[C@@H](O)CN1CCC(C(O)(c2ccccc2)c2ccccc2)CC1 -0.66%, COCCCNC(=S)N1CCN(c2nc(-c3cccc(OC)c3)cs2)CC1 9.71%, Cc1ccc(CSc2nnc(SCC(=O)NN=Cc3cc(Br)ccc3F)s2)cc1 -6.1%, Cc1cccc(NC(=O)C[C@H]2CC[C@H]3[C@@H](COc4ccc(NC(=O)Nc5ccccc5)cc4C(=O)N3C)O2)c1 5.56%, COc1ccc(NS(=O)(=O)c2ccc(N3CCOCC3)c(NC(=O)c3ccccc3Br)c2)cc1 6.43%, CCN1C(=O)[C@H]2[C@@H](c3ccc(C(F)(F)F)cc3)N[C@]3(CCCN(Cc4ccc(Br)cc4)C3=O)[C@H]2C1=O 2.63%, Cc1ccc(N(CC(=O)Nc2cc(C)cc(C)c2)S(=O)(=O)c2cccc3nonc23)cc1 14.3%, Oc1ccc(/C=C/c2c(F)cccc2F)c2cccnc12 5.02%, CC1CCCC(C)N1C(=O)CN1CCN(c2nc(-c3ccc(F)cc3)cs2)CC1 (centres undefined) 1.47%, COC(=O)[C@]12C[C@H](CC(=O)NCc3ccccc3)C(=O)N(CCc3ccc(OC)c(OC)c3)C1=C[C@H](C(C)(C)C)O[C@@H]2C 10.1%, CCOC(=O)C1CCN(C(=O)C(C)(C)NC(=O)Nc2ccc(F)c(F)c2)CC1 6.44%, Cc1cccc(C(=O)Nc2c(-c3ccc(F)cc3)nc3ncccn23)c1 -329%, C[C@H](C(=O)N(C)c1ccccc1)[C@@H](O)c1ccc2ccccc2c1 -0.77%, O=C(N[C@@H](Cc1c[nH]c2ccccc12)C(=O)O)OCC1c2ccccc2-c2ccccc21 -1.67%, CC[C@@]12C(=O)N(c3ccccc3)C(=O)N1[C@H](c1ccc(Br)cc1)[C@@H]1C(=O)N(C(C)(C)C)C(=O)[C@@H]12 15.3%, CC(c1c[nH]c2ccccc12)c1c(-c2ccccc2)n(C)c2ccccc12 (centres undefined) -17.9%, O=C(CSc1nc2ccccc2nc1N1CCCCC1)N1CCN(S(=O)(=O)c2cccc([N+](=O)[O-])c2)CC1 -10.6%, CCC(=O)OCc1c(C(F)(F)F)nn(C)c1Oc1cccc(C(F)(F)F)c1 -6.05%, Cc1ccc(S(=O)(=O)N2CCN(C(=O)COC(=O)CNC(=O)c3ccc(C(C)(C)C)cc3)CC2)c(C)c1 -0.12%, O=C(CSc1nc2ccccc2n1Cc1ccccc1)NNC(=S)Nc1ccccc1 12.5%, CCOc1ccc(-n2c(SCC(=O)Nc3cc(C)c(NC(=O)c4ccccc4)cc3OC)nnc2-c2cccc(Cl)c2)cc1 8.65%, Cc1ccc(S(=O)(=O)c2c(COC(=O)c3cccc(Cl)c3)c(-c3ccccc3)nn2C)cc1 4.59%, O=C1CC(c2ccc3c(c2)OCO3)N=C2N(CC3CC3)C/C(=C/c3ccccc3)N12 (centres undefined) -2.63%, COc1ccc(CN(CCN2CCOCC2)C(=O)c2ccc(C)cc2)cc1OC -9.63%, N#Cc1nc(COc2ccc(Cl)cc2)oc1N1CCCC1 1.11%, COc1ccccc1OCCOc1ccc(/C=C2\C(=N)N3N=C(C)SC3=NC2=O)cc1 -72.1%, C[C@@H](NC(=O)c1nc[nH]c1C(=O)N1CCN(C(=O)OC(C)(C)C)CC1)c1ccccc1 -5.64%, O=C1CCC(C(=O)OCC(=O)Nc2ccc(OC(F)F)cc2)=NN1 5.49%

inhibition, active:
COC(=O)C1NN=C(C(=O)c2ccc(Br)cc2)C1c1cccc(Br)c1 (centres undefined) 20%, Cc1cccc(CCNS(=O)(=O)c2ccc(S(=O)(=O)NC3CCCC3)cc2)c1 27.1%, O=C(CSC1=NCCS1)Nc1nc(-c2ccccc2)cs1 20.3%, COc1ccccc1CC1(C)C(=O)Nc2ccc(OC(F)(F)F)cc21 (centres undefined) 22.6%, O=C(OCc1ccc(-c2ccccc2)cc1)c1cccc(O)c1 23.1%, COc1cccc(NC(=O)CN2CCN(c3nc(-c4cccc(OC)c4)cs3)CC2)c1 21.4%, Cc1ccc(S(=O)(=O)N(CC(=O)Nc2cccnc2)c2ccc(Br)cc2)cc1 20.1%, CC(C)C(=O)Nc1cccc(NC(=S)NC(=O)C(c2ccccc2)c2ccccc2)c1 21.2%, O=C(Cc1ccc(Cl)c(Cl)c1)Nc1ccc(SC(F)F)cc1 24.6%
